About 79,000 compounds went through this panel and 15% of them were active in at least one assay; those are over-represented in the sample as a whole. Calls of active or inactive are those of the source. Rule as the data show it: active = growth inhibition above about 70%; inactive = the rest.
Experiment: NCI Yeast Anticancer Drug Screen. Data for the rad50EPP+ strain (AID 151);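 also: 0% = growth of vehicle-treated control cultures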
Conditions: S. cerevisiae rad50 mutant strain, active compounds read high
Protocol: Growth inhibition of yeast strains with defined genetic alterations is measured as a screen for potential anti-cancer activity. Selected strains with alterations in DNA damage repair or cell cycle control were exposed to compounds and growth inhibition was measured relative to vehicle treated controls. The strain used in this assay is rad50EPP+

Measured: growth inhibition

O=C(N/N=C\c1c(Cl)cccc1Cl)N/N=C/c1c(Cl)cccc1Cl
inactive: at 1.2 µM 7% | at 3.7 µM 19% | at 11.0 µM 10% | at 33.0 µM 2% | at 100.0 µM 5%

N#CSC1CCCCNC1=O (stereo not given)
active: at 33.0 µM 70% | at 100.0 µM 85%
inactive: at 1.2 µM 6% | at 3.7 µM 18% | at 11.0 µM 42%

CN(C)Cc1cccc(CN(C)C)[c]1[Sn]([Br])([c]1ccccc1)[c]1ccccc1
inactive: at 1.2 µM 19% | at 3.7 µM 32% | at 11.0 µM 30% | at 33.0 µM 36% | at 100.0 µM 39%

O=c1[nH]cc(/C=N\Nc2ccccc2)c(=O)[nH]1
inactive: at 1.2 µM 2% | at 3.7 µM 7% | at 11.0 µM 28% | at 33.0 µM 43% | at 100.0 µM 42%

N#Cc1sc2c(c1OC(=O)c1ccco1)c(=O)n(-c1ccccc1)c(=S)n2-c1ccccc1
inactive: at 1.2 µM 9% | at 3.7 µM 6% | at 11.0 µM 11% | at 33.0 µM 8% | at 100.0 µM 5%

CN[C@@H]1C[C@H]2O[C@@](C)([C@@H]1OC)n1c3ccccc3c3c4c(c5c6ccccc6n2c5c31)C(=O)N[C@@H]4O
inactive: at 1.2 µM -23% | at 3.7 µM -18% | at 11.0 µM -9% | at 33.0 µM -11% | at 100.0 µM 21%

O=C(O)c1[nH]c(=O)c2ccccc2c1Nc1ccccc1
inactive: at 1.2 µM -3% | at 3.7 µM -2% | at 11.0 µM 0% | at 33.0 µM -1% | at 100.0 µM 6%

Cc1ccc(S(=O)(=O)N/N=C/C2(c3ccccc3)c3ccccc3-c3ccccc32)cc1
inactive: at 1.2 µM 11% | at 3.7 µM 2% | at 11.0 µM 17% | at 33.0 µM -8% | at 100.0 µM -37%

Reference: PubChem BioAssay (NCI)
